This is part of a sample that, as a whole, favours compounds with a hit. Of some 83,000 tested, about 20% had one in any assay.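 Method: cells in 96-well plates; compound added at one concentration; 48 h incubation; percent growth measured; values under 10 scored active.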
Legend:
Assay in all cases: NCI-60 one-dose screen, 48 h (100 = growth as untreated, 0 = no growth, -100 = all killed)
Details in all cases: 10 µM unless noted
[1] = tested on: DU-145 prostate
[2] = tested on: K-562 leukemia
[3] = tested on: MALME-3M melanoma
[4] = tested on: MDA-MB-231 breast
[5] = tested on: RXF 393 renal
[6] = tested on: SF-268 CNS
[7] = tested on: SF-295 CNS
[8] = tested on: SF-539 CNS
[9] = tested on: UACC-257 melanoma
[10] = tested on: M14 melanoma
[11] = tested on: HCT-15 colon
[12] = tested on: HT29 colon
[13] = tested on: SNB-75 CNS
[14] = tested on: SNB-19 CNS
[15] = tested on: PC-3 prostate
[16] = tested on: SK-MEL-5 melanoma
[17] = tested on: UACC-62 melanoma
[18] = tested on: LOX IMVI melanoma
[19] = tested on: SK-MEL-28 melanoma
[20] = tested on: U251 CNS

Measured: growth

O=C1CC2c3cc(-c4cc5ccccc5o4)ccc3CCN2C(=O)N1c1ccccc1 (stereo unspecified)
inactive: [1] 96.5% | [2] 58.4% | [3] 71.6% | [4] 93.3% | [5] 114% | [6] 92.4% | [7] 90% | [8] 106% | [9] 87.8% | [10] 90.7% | [11] 54.6% | [12] 85.7% | [13] 73.8% | [14] 89.6% | [15] 51.9% | [16] 82.7% | [17] 81.1% | [18] 94.4% | [19] 99.8%

O=S(=O)(/N=C1C=C/C(=N\S(=O)(=O)c2ccccc2)c2ccccc2\1)c1ccccc1
inactive: [1] 117% | [2] 91.8% | [3] 107% | [4] 98.3% | [5] 107% | [6] 104% | [7] 116% | [8] 123% | [9] 95.1% | [10] 112% | [11] 106% | [12] 118% | [13] 96.1% | [14] 116% | [15] 79.6% | [17] 104% | [18] 68.9% | [19] 101%

O=C(NC1CC1)c1cc2n(n1)CC(c1ccccc1)N2 (stereo unspecified)
inactive: [1] 107% | [2] 103% | [3] 104% | [4] 91.3% | [5] 95.6% | [6] 95.2% | [7] 91.8% | [8] 96.3% | [9] 98.3% | [10] 101% | [11] 95.3% | [12] 107% | [14] 100% | [20] 102% | [15] 98.8% | [16] 99.4% | [17] 88.4% | [18] 98.3% | [19] 107%

COc1ccc(-c2c3c(N)c4c(nc3nc3c2c(C)nn3-c2ccccc2)CCCCC4)cc1
inactive: [1] 91.6% | [2] 24.5% | [3] 101% | [4] 105% | [5] 106% | [6] 94.5% | [7] 85% | [8] 93.9% | [9] 93.9% | [10] 88.9% | [11] 73.9% | [12] 41.4% | [13] 79.8% | [14] 93.7% | [15] 70.4% | [16] 90.6% | [17] 98% | [18] 90.6% | [19] 98%

COc1ccc(C(=O)C2=CC(=O)C(=O)C2)cc1OC
inactive: [1] 111% | [2] 116% | [3] 114% | [4] 124% | [5] 106% | [6] 103% | [7] 100% | [8] 95.5% | [9] 115% | [10] 107% | [11] 96.2% | [12] 98.1% | [13] 90.8% | [14] 105% | [15] 94.5% | [16] 103% | [18] 101% | [19] 112%

COc1ccc(C2SC(C)C(=O)N2CCc2cccs2)cc1OC (stereo unspecified)
inactive: [1] 93.3% | [2] 62.3% | [3] 119% | [4] 73.2% | [5] 86.1% | [6] 89.2% | [7] 75.5% | [8] 94.1% | [9] 75.7% | [10] 121% | [11] 87.8% | [12] 91.6% | [14] 86.9% | [20] 83.2% | [15] 65.7% | [16] 49.4% | [18] 81.9% | [19] 108%
